# Measurements reported in PubChem BioAssay.
# Active and inactive are the calls of the source. Unless noted, no rule for the calls is given here.
# Legend:
# [1] = A549 cell viability effects, profiling panel, calcein-AM fluorescence, 48 h, basal (AID 1162); conditions: higher = more signal; also: test concentration not given here
# [2] = adipocyte viability effects, profiling panel, cell-based, 3T3-L1 adipocytes, calcein-AM fluorescence, 48 h, basal (AID 1163); conditions: 3T3-L1 adipocytes viability, higher = more signal; also: test concentration not given here
# [3] = HepG2 cell viability effects, profiling panel, calcein-AM fluorescence, 48 h, basal (AID 1164); conditions: higher = more signal; also: test concentration not given here
# [4] = MM1S cell viability effects, profiling panel, calcein-AM fluorescence, 48 h, basal (AID 1165); conditions: higher = more signal;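 also: viability of MM1S multiple myeloma cells under basal unstimulated conditions; test concentration not given here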
# [5] = basal RPMI8226 viability, no added stimulus, profiling panel, cell-based, calcein-AM fluorescence, 48 h, PK04 Diversity Set (AID 1166); conditions: RPMI8226 myeloma viability, higher = more signal;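 also: cells grown under basal conditions without added stimulus; test concentration not given here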
# [6] = basal HepG2 mitochondrial membrane potential changes, profiling panel, cell-based, JC-1 fluorescence, 24 h, 100 nL compound (AID 1167); conditions: higher = more signal; also: test concentration not given here
# [7] = basal 3T3-L1 adipocyte mitochondrial potential changes, profiling panel, cell-based, JC-1 fluorescence, 3T3-L1 adipocytes, 24 h, 100 nL compound (AID 1168); conditions: JC-1 mitochondrial fluorescence, higher = more signal, called active from +8 up or from −8 down; also: test concentration not given here
# [8] = basal RPMI8226 mitochondrial membrane potential changes, profiling panel, cell-based, JC-1 fluorescence, 24 h, 100 nL compound (AID 1169); conditions: RPMI8226 myeloma, JC-1 mitochondrial potential fluorescence, higher = more signal; also: test concentration not given here
# [9] = basal MM1S mitochondrial membrane potential changes, profiling panel, cell-based, JC-1 fluorescence, 24 h, 100 nL compound (AID 1170); conditions: higher = more signal; also: test concentration not given here
# [10] = A549 lung cancer cell viability effects, profiling panel, resazurin fluorescence, 24 h, PK04 Diversity Set (AID 1171); conditions: higher = more signal, called active from +8 up or from −8 down; also: test concentration not given here
# [11] = HepG2 liver cancer cell viability effects, profiling panel, resazurin fluorescence, 24 h, PK04 Diversity Set (AID 1172); conditions: higher = more signal; also: test concentration not given here
# [12] = basal S. cerevisiae growth modulation, no modifier, primary screen, OD600, strain BY4716, 24 h, basal condition (AID 1173); conditions: OD600, 24 h, higher = more signal, called active from +8 up or from −8 down
# [13] = MM1S myeloma cell viability, profiling panel, resazurin fluorescence, basal, 24 h, PK04 Diversity Set (AID 1174); conditions: higher = more signal, called active from +8 up or from −8 down;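 also: MM1S multiple myeloma cell line; test concentration not given here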
# [14] = biological target: Dihydroorotate dehydrogenase (quinone), mitochondrial (Plasmodium falciparum (isolate 3D7)) (UniProt Q08210); assay: PfDHODH enzyme inhibitors, primary screen, biochemical, C-terminal His tag, absorbance 600 nm (AID 1175); conditions: DCIP absorbance 600 nm, higher = more signal, called active from +8 up or from −8 down;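 also: recombinant parasite enzyme with a five histidine tag at its C terminus; test concentration not given here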
# [15] = P. aeruginosa biofilm formation inhibitors, primary screen, strain PAO1, LB-PBS medium, absorbance 600 nm (AID 1176); also: test concentration not given here; conditions: P. aeruginosa PAO1 growth/biofilm, A600, 12 h; higher = more signal
# [16] = S. cerevisiae RM11-1a growth modifiers, primary screen, strain RM11-1a, OD600, basal, 24 h (AID 1177); conditions: OD600, 24 h, higher = more signal, called active from +8 up or from −8 down;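 also: cultures grown under basal conditions with no added stressor; test concentration not given here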
# [17] = E. coli acrAB mutant growth effects, primary screen, E. coli filamentation inducers, strain DRC39, OD650, 24 h (AID 1178); conditions: higher = more signal, called active from +8 up or from −8 down;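 also: growth measured as culture turbidity by optical density at 650 nm; test concentration not given here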
# [18] = E. coli acrAB mutant growth effects, primary screen, E. coli filamentation inducers, strain DRC39, OD650, 48 h (AID 1179);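 also: screen aims at cell division blockers that make cells filament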; conditions: E. coli DRC39 delta-acrAB growth, higher = more signal, called active from +8 up or from −8 down
# [19] = RPMI8226 myeloma cell viability, profiling panel, resazurin fluorescence, basal, 24 h, PK04 Diversity Set (AID 1180); conditions: higher = more signal;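 also: RPMI8826 multiple myeloma cell line at 5000 cells per well; test concentration not given here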
# [20] = biological target: E3 ubiquitin-protein ligase XIAP (Homo sapiens) (UniProt P98170); assay: XIAP binders, primary screen, biophysical, small-molecule microarray, fluorescence 635 nm (AID 1181); conditions: small-molecule microarray binding, higher = more signal;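 also: score merges 667 nm emission and signal to noise over triplicate slides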
# E3 ubiquitin-protein ligase XIAP (Homo sapiens), sequence (P98170 whole entry, looked up): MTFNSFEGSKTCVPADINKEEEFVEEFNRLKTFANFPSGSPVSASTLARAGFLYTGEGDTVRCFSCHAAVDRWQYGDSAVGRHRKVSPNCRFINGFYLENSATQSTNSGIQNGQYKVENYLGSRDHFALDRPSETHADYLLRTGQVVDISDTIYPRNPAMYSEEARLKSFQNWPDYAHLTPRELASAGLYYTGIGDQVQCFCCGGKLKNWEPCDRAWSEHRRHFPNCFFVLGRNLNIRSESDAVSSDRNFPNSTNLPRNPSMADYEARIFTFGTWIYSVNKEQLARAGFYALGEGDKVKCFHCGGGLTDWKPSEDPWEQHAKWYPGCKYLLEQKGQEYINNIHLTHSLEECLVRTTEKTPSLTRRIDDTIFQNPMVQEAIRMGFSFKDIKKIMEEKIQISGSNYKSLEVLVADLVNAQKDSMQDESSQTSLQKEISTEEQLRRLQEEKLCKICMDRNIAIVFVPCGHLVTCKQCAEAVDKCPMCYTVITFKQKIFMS
# Dihydroorotate dehydrogenase (quinone), mitochondrial (Plasmodium falciparum (isolate 3D7)), sequence (Q08210 whole entry, looked up): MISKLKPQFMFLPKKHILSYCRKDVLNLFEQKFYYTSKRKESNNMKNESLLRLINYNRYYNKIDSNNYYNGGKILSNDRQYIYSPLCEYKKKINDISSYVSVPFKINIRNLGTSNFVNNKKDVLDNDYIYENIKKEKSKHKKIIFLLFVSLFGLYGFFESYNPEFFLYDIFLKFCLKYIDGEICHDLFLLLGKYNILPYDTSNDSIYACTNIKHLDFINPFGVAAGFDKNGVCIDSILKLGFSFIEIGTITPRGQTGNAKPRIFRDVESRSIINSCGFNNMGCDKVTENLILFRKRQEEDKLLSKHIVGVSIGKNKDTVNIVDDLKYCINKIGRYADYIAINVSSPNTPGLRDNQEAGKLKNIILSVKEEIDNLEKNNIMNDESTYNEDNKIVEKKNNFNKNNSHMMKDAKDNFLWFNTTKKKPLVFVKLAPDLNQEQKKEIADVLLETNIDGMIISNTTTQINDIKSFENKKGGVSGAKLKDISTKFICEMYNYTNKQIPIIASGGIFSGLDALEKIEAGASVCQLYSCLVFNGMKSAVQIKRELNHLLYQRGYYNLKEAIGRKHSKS
Structure (SMILES),z-score [1],z-score [2],z-score [3],z-score [4],z-score [5],z-score [6],z-score [7],z-score [8],z-score [9],z-score [10],z-score [11],z-score [12],z-score [13],composite z-score [14],z-score [15],z-score [16],z-score [17],z-score [18],z-score [19],composite z-score [20]
O=C1C[C@@](C(=O)O)(c2ccc([N+](=O)[O-])cc2)[C@@H](c2ccc(CO)cc2I)N1CC12CC3CC(CC(C3)C1)C2,-1.27,-1.05,-4.72,-3.8,-4.35,-2.54,-1.28 (inactive),-0.811,-2.41,-1.77 (inactive),-1.79,-4.78 (inactive),-5.9 (inactive),-1.49 (inactive),1.34 (inactive),-0.326 (inactive),-0.401 (inactive),-0.0671 (inactive),-6,-0.17
COc1ccc([Si](C)(C)[C@H]2[C@H](CC(=O)N(CCO)Cc3ccccc3)O[C@@]3(C(=O)N(Cc4cccc(N5C(=O)c6cccc7cccc5c67)c4)c4ccccc43)[C@@H]2C)cc1,-0.191,0.996,-1.5,-0.883,-4.29,0.0381,2.83 (inactive),-1.06,-1.08,-2.32 (inactive),-0.101,0.476 (inactive),-3.19 (inactive),-2.98 (inactive),1.98 (inactive),0.768 (inactive),0.67 (inactive),0.865 (inactive),-2.93,0.0564
CC(=O)n1cc(C(O)C2C=CC3C(=O)N(c4ccccc4)C(=O)C3N2Nc2ccc(C#N)cc2)c2ccccc21 (stereo not given),1.38,-0.876,0.52,0.245,-0.434,-1.04,-0.855 (inactive),0.423,-0.488,1.52 (inactive),-0.592,-2.71 (inactive),-0.897 (inactive),-0.796 (inactive),0.956 (inactive),-0.129 (inactive),-0.698 (inactive),-0.119 (inactive),-0.189,0.147
O=C1O[C@@H](c2ccccc2)[C@@H](c2ccccc2)N2[C@@H](c3ccc(O)cc3)[C@]3(C(=O)Nc4ccc(C#CCCO)cc43)[C@@H](C(=O)N3CCCCCCC3)[C@H]12,0.498,0.93,-0.284,0.59,-1.24,-1.06,-0.585 (inactive),-0.185,0.129,0.254 (inactive),-0.348,0.176 (inactive),-0.161 (inactive),1.29 (inactive),1.01 (inactive),0.524 (inactive),0.0109 (inactive),-0.787 (inactive),-0.53,0.567
C[C@H]1C2[C@H](Cc3ccccc3)NC(=O)[C@]23C(=O)N[C@H](Cc2ccccc2)C(=O)N[C@H](Cc2ccccc2)C(=O)NC/C=C/CCC/C=C/C3[C@@H]2O[C@]12C (stereo not given in full),0.144,1.58,-0.385,-1.01,-3.48,1.71,-0.77 (inactive),-0.469,-1.08,-1.5 (inactive),-1.6,-1.6 (inactive),-0.121 (inactive),0.453 (inactive),-0.283 (inactive),0.336 (inactive),0.276 (inactive),-0.934 (inactive),-0.403,-0.0807
C=CCC(OC(C)=O)[C@@H]1[C@@H](N(Cc2ccc(-c3cccc(C(F)(F)F)c3)o2)C(=O)Cc2ccc(OC)cc2)c2cc(OCCCO)ccc2N1C(=O)Cc1ccc(OC)cc1 (stereo not given in full),1.92,1.38,0.641,0.018,-1.02,2.08,-0.709 (inactive),-0.804,-0.757,0.139 (inactive),-0.0596,-1.2 (inactive),1.08 (inactive),-1.49 (inactive),0.125 (inactive),-1.08 (inactive),1.49 (inactive),0.814 (inactive),0.695,-0.0879
CC1CC/C=C\[C@H]2OC34C=CCN(CCN5CCOCC5)C(=O)[C@H]3N(CCCCCO)C(=O)[C@@H]4C2C(=O)O1 (stereo not given in full),-0.365,0.374,0.68,1.09,0.0186,-0.461,-0.189 (inactive),-0.0345,-0.107,-0.19 (inactive),-0.693,-0.501 (inactive),0.183 (inactive),1.07 (inactive),-0.456 (inactive),0.0357 (inactive),0.408 (inactive),0.45 (inactive),-0.977,0.33
C=C[C@H](C)[C@H](OC(=O)Nc1ccc(OC)cc1)c1ccc(O)c2ccccc12,-0.697,0.256,-1.87,-2.98,-4.25,-3.3,-1 (inactive),-1.03,-2.07,-0.232 (inactive),-0.475,-18.5 (active),-2.68 (inactive),-1.79 (inactive),0.908 (inactive),-17 (active),0.405 (inactive),-0.0111 (inactive),-2.21,-0.003
O=C1O[C@@H](c2ccccc2)[C@@H](c2ccccc2)N2[C@@H](c3ccccc3OCCO)[C@]3(C(=O)Nc4ccc(C#CC5(O)CCCCCC5)cc43)[C@@H](C(=O)NC[C@H](O)c3ccccc3)[C@H]12,-0.724,0.737,-3.6,-3.31,-4.17,-1.14,0.986 (inactive),-0.935,-1.98,-2.91 (inactive),-2.02,0.934 (inactive),-7.38 (inactive),-0.516 (inactive),1.66 (inactive),2.41 (inactive),-0.0933 (inactive),-0.0241 (inactive),-7.19,0.0264
